# Over roughly 33,000 sequences, “E-score (-0.5 to 0.5)” has its median near -0.032; the highest 2% begin near 0.36. The entries come from a sample that favours the highest values as a whole.
# Biological target: T1, Sko1 (UniProt Q02100)
# T1 sequence: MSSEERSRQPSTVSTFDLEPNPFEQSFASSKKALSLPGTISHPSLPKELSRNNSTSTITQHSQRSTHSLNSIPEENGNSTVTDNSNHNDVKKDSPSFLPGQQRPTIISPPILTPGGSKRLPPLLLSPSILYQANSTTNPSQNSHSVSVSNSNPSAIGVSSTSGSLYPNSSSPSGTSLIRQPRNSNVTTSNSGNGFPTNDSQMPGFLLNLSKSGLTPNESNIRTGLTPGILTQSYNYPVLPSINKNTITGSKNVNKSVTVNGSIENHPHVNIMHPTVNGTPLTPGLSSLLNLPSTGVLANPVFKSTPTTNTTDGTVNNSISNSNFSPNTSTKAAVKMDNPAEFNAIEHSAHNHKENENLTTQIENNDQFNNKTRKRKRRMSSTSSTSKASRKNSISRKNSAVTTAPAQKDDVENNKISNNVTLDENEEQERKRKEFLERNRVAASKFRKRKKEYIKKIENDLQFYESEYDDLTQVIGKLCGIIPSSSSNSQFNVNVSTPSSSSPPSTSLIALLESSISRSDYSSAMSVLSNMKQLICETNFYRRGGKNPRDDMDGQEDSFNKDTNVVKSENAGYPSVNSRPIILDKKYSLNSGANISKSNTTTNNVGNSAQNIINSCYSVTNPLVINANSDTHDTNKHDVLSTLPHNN
# Experiment: PBM E-score (8-mer binding enrichment) (E-score (-0.5 to 0.5)); higher = stronger / more preferred TF binding
# Conditions: protein concentration: 200 nM; construct: GST-full length
# Method: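 Universal 'all 10-mer' protein binding microarrays (Agilent AMADID 015681) probed with GST-tagged S. cerevisiae TFs (full-length or DBD) made by in vitro transcription/translation (PURExpress), about 100-200 nM. Bound TF was detected with fluorescent anti-GST. Each ungapped 8-mer (which stands for itself and its reverse complement) is scored by the PBM enrichment score (E-score), a modified Wilcoxon-Mann-Whitney statistic from -0.5 to +0.5, computed with the Universal PBM Analysis Suite. Scale: above 0.35 generally sequence-specific binding.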
row,Sequence,PBM E-score
1,AGCATAGA,-0.0737
2,ATGCCAAA,-0.0114
3,CGGGCTCC,-0.343
4,ACCTAACT,0.0945
5,ACAACGTC,0.368
6,ATGACATC,0.44
7,TAGTATCA,0.187
8,GATCATAC,0.14
9,GTCATTAA,0.393
10,GTGACGGA,0.174
11,GGGGCGAC,-0.228
12,AGGTGATG,0.087
13,CCTATTTC,0.0978
14,AGTAACAC,-0.0531
15,AAAACGAC,0.113
16,ACAATACG,0.386
17,TAGTATAA,0.24
18,ACGGTCTG,-0.0646
19,ACCCACGT,0.374
20,AAGGTAGT,-0.172
21,AGGCAAGC,-0.126
22,CCATTACG,0.438
23,ACGCACAT,0.387
24,ACGAGACT,0.0545
25,ACAGAGAG,-0.274

row,Sequence,PBM E-score
1,AGCTAACA,-0.0839
2,AACCACGT,0.371
3,TATTACAA,0.221
4,TTTTAAAA,0.233
5,AACGTGAA,0.14
6,AAGAGCAT,0.0596
7,CCAGAGAA,0.0433
8,CAGAACTC,-0.0896
9,ACGCCTGA,0.15
10,ACGTCTTG,0.39
11,CCGTAGCG,-0.239
12,TAGGATGA,0.136
13,ACGTAGTC,0.425
14,GATTACCC,-0.0418
15,CCAAAACG,0.171
16,CTGCAATC,-0.0429
17,ATGATCTG,0.151
18,ACGCAATA,0.45
19,ATGCCCGG,-0.334
20,ATAATATA,0.268
21,CGCTGACG,0.389
22,AAGCGTAG,-0.0528
23,ACATGACA,0.217
24,ACTGCGTC,0.284
25,TCCGTCGA,-0.0164

row,Sequence,PBM E-score
1,CGTAAGAC,0.4
2,ATCGGTGC,0.105
3,TAACGGCA,0.0289
4,GGCCCTAA,-0.259
5,CCCGCTAC,-0.15
6,AACCGTAA,0.0957
7,ACGACGAC,0.00819
8,CCCCACGA,-0.128
9,CACTGACA,0.0149
10,CTTGTTAC,0.094
11,CTCGGATC,-0.0845
12,GCGTGGTA,-0.0393
13,CTACGTAA,0.489
14,AACGTTCA,0.0648
15,ATGACATA,0.437
16,CGCTGTCC,-0.0275
17,CCATTGAG,0.00857
18,ATGACATG,0.357
19,ATTCGACA,-0.09
20,CGACGACA,0.0871
21,CATACGGA,-0.00572
22,AACGTACC,0.223
23,AGGCCCAT,-0.288
24,ACACACGT,0.433
25,GGCCGTCA,-0.184

row,Sequence,PBM E-score
1,GTCTATGA,0.238
2,AACTTTAG,0.247
3,CGTATATA,0.418
4,ACCCCATG,-0.0741
5,ACGTACTC,0.432
6,GTAACGAA,0.216
7,TGATGTAA,0.434
8,CATGACGG,0.326
9,GGTAATAC,0.178
10,ACCACAAA,0.0563
11,AACACGGC,-0.255
12,CGTCATGC,0.469
13,CAGTGACC,-0.18
14,CGCGTATA,0.244
15,ATTTCAAC,0.0828
16,ATGACTCC,-0.00531
17,GGTCAGGA,-0.245
18,GATGACTA,0.0669
19,AAATTACG,0.439
20,AAGCGGGT,-0.268
21,ACGTACAT,0.449
22,ACGCACGC,0.316
23,CCGGACTC,-0.16
24,CAGTGACG,0.408
25,CCTACAGG,-0.365

row,Sequence,PBM E-score
1,ACCTGGCG,-0.109
2,ACGCAAGG,0.316
3,ATTACGTG,0.487
4,AAGATGCT,-0.0361
5,CCAAGCGC,-0.147
6,GCTATGAC,0.364
7,ATCCGTAC,0.151
8,GCGGCATA,0.0318
9,CAATGATA,0.254
10,GATGACCC,-0.0957
11,AGTCATAC,0.262
12,ATTTACGC,0.281
13,TACGTGGA,0.424
14,GACGTGCC,0.266
15,ACCCGTAA,-0.00679
16,CAGCTCAG,-0.0505
17,CCGCGTCG,-0.127
18,ACCGCCGT,-0.264
19,AGGGCAAT,-0.231
20,ACTTTCGG,0.0182
21,ACAACGCC,0.0338
22,CCGTGATC,-0.255
23,CTTACGGC,-0.277
24,AAACGTTG,0.112
25,GCGTTGGA,-0.00317

row,Sequence,PBM E-score
1,AGTGACAA,0.0709
2,ATAATACC,0.138
3,AAATATTA,0.295
4,AAACACGC,0.316
5,CGTCAGGA,0.39
6,CAAATTAG,0.104
7,GCTACGTA,0.456
8,AATAACGT,0.426
9,ATAGAAAG,-0.115
10,AGGCCAGG,-0.292
11,AAGTCACG,0.126
12,AGGTGTTC,-0.0318
13,ACTTTACA,0.158
14,CCGCCCTC,-0.23
15,TAACGCCA,0.144
16,ACACTAAT,0.119
17,CTCGGTAC,-0.0539
18,ACGTCCAA,0.288
19,GAAATTAC,0.323
20,CTAATATA,0.302
21,AGACGTCG,0.21
22,AATCGACG,0.295
23,CGCGTCAG,0.222
24,GACGTTAC,0.365
25,AGACGTTG,0.111

row,Sequence,PBM E-score
1,ACGTAGGC,0.425
2,CCGTAGGA,-0.29
3,AGTACGAG,0.00509
4,GGTCACGA,-0.0631
5,CTGCGTCC,-0.112
6,CTAACTTA,0.00938
7,ACGTCAAT,0.46
8,AGCTCAAC,-0.147
9,CACGCAAC,0.379
10,ATATGCCA,-0.0891
11,ACGTCGGC,0.348
12,ATAACCAT,0.057
13,CAATGATC,0.0721
14,GGTCGTAA,0.249
15,AGCCGTAT,-0.0778
16,GACCAGCA,-0.185
17,GGTCGTCA,0.38
18,CATTTGTC,0.0524
19,AATTAGGT,0.26
20,GGTACGGA,-0.174
21,CAGACCTA,0.125
22,ACGTACAA,0.414
